Assay outcomes as filed in PubChem BioAssay.
SKOV3 invasion = inhibitors of ovarian cancer cell adhesion and invasion in omental model. SKOV3ip1-GFP adhesion/invasion on 3D omental model, fluorescence. Potency, µM (top dose mostly 45.8 µM), inactives show at the highest dose activity change, negative = inhibition, usual class: inhibitors. 46,000 tested, 0.1% active. AID 1963576;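 also: potency is read from the fitted curve at half-maximal effect; plate controls were DMSO wells for no effect and tomatine positive control wells for full effect; nearly all actives have a fitted effect of over 65% in size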
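Adhesion/invasion was scored as fixed GFP-labeled SKOV3ip1 cell counts (488/509 nm), normalized to DMSO and tomatine controls. Cancer cells in serum-free medium, with four compound doses (0.36-46 umol/L), sat 2 hr at RT then 16 hr at 37 C on a 48 hr fibroblast/mesothelial/ECM culture.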
HTT prom inh = inhibitors of huntingtin promoter activity; HEK293 HTT promoter firefly luciferase reporter, 24 h; Potency, µM (series often up to 57.5 µM), for inactives: at the highest dose activity change, negative = inhibition, hits mostly inhibitors; 48,000 tested, 0.93% active; also: potency is read from the fitted curve at half-maximal effect; nearly all actives have a fitted effect of over 50% in size
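HEK293 luciferase promoter-reporter cells (2,500/well) plated 24 h, then compounds added at up to 57.5 uM final for 24 h at 37 °C. Firefly luminescence by Dual-Glo, normalized to vehicle (0%) and zero RLU (-100%).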
GPR32 ag = agonists of human resolvin D1 receptor DRV1 (GPR32); activation, % at 76.9 µM; 48,000 tested, 2.5% active; O75388; AID 1346428; CHO-K1 GPR32 beta-arrestin PathHunter luminescence, 90 min; zero percent set by DMSO-only wells;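 active = activation of at least 60% and not above a set upper limit, about 1 call in 100 departs from these limits; inconclusive = activation of 40% to 60%, or above that upper limit; inactive = activation under 40%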; also: 0% is about no effect
Target sequence (O75388 whole entry, looked up): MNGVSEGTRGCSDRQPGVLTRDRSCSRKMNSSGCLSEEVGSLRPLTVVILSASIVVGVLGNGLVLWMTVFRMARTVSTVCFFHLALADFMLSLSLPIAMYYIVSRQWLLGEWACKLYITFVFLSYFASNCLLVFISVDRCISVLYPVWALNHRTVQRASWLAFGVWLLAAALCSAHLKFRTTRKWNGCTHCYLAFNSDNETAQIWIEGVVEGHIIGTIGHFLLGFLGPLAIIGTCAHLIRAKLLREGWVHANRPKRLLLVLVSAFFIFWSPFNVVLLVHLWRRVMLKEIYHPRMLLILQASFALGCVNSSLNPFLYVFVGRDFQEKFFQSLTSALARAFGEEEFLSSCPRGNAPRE
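GPR32 activation in stably transfected CHO-K1 cells, detected as beta-arrestin recruitment by enzyme-fragment complementation. Compound exposure: 90 min, 37 °C.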
NTMT1 inhibitor = inhibitors of human N-terminal methyltransferase NTMT1. NTMT1 MTase-Glo SAH luminescence, purified enzyme. AID 1645870. Potency, µM (series often up to 114 µM), inactives show top-dose activity change, negative = inhibition, most hits filed as inhibitors. Q9BV86. 59,000 tested, 2.5% active;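 also: potency is read from the fitted curve at half-maximal effect; plate controls were DMSO vehicle for no effect and no enzyme for full effect; nearly all actives have a fitted effect of over 65% in size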
Target sequence (Q9BV86 whole entry, looked up): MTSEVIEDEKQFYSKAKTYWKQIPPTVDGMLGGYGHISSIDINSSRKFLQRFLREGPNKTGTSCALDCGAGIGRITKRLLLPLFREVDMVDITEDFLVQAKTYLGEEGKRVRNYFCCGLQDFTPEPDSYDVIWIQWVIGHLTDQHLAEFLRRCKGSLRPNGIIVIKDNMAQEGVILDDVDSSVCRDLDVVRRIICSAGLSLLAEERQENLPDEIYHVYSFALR
HTT-AS promoter = activators of huntingtin-antisense promoter activity. HEK293 HTT-AS promoter firefly luciferase reporter, 24 h; response scale: percent change from vehicle, -100% = no light. Potency, µM (highest dose often 57.5 µM), inactives show top-dose activity change, positive = activation, hits mostly activators. 48,000 tested, 0.24% active; also: potency is read from the fitted curve at half-maximal effect; nearly all actives have a fitted effect of over 55% in size
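Luminescence was read after Dual-Glo reagent and a 10 min room-temperature incubation. Values were normalized to vehicle (0% activity) and zero RLU (-100% activity). Reporter HEK293 cells had been exposed to compounds (up to 57.5 uM final) for 24 h.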
* marks the source's active call; other numbers are inactive results; i = inactive; u = inconclusive; x = no result given; ! = repeats disagree; [ ] = another dose, or the depositor's remark. Rows were chosen to be rich in hits. Some 4.5% of all compounds tested hit in one or more screens of this group. Unless noted, calls follow the shape of the dose curve; as a rule, active = well fitted curve in the direction sought with a large enough effect; inconclusive = small, poorly fitted or top-dose-only effect, or another doubt; inactive = no such curve, though single readings can be large; an effect the other way counts as inactive or inconclusive.

SMILES	SKOV3 invasion	HTT prom inh	GPR32 ag	NTMT1 inhibitor	HTT-AS promoter
CS(=O)(=O)c1ccc(-c2cn3ccccc3n2)cc1	x	7%	9	7.1µM*	u
O=c1c2sc3ccccc3c2n(Cc2cccc(C(F)(F)F)c2)c(=O)n1Cc1ccccc1	-7%	-21%	-9	-22%	-30%
CCS(=O)(=O)N1CCc2cc(C(=O)Nc3cc(C)cc(C)c3)ccc21	-3%	-1%	-6	-6%	13%
COc1cccc(C(=O)Nc2nc(-c3nnn(-c4cc(C)ccc4C)c3C)ns2)c1	-6%	u	31	14%	-31%
CCc1ccc(C2CC(=O)Nc3c2c(C)nn3-c2nc(C)cc(C)n2)cc1 (stereo not given)	3%	u	-17	-4%	-28%
COc1ccc(-c2cn3nc(N4CCC(C(=O)Nc5cccc(OC)c5)CC4)sc3n2)cc1	4%	-9%	76*	-3%	0%
COc1ccc(Cn2c(C(=O)O)c(CNCc3ccccc3F)c3ccc(OC)cc32)cc1	i	u	-5	11%	-29%
Cc1nc2cc(-c3ccccc3)nn2c(C)c1CCC(=O)NCc1cccc(Cl)c1	i	13µM*	23	-1%	-71%
O=C(NCc1ccco1)c1ccc2c(c1)N(Cc1ccccc1F)C(=O)c1ccccc1S2(=O)=O	6%	-25%	-37	8%	-21%
COc1cc(CN2CCc3nc(Nc4ccc5c(c4)OCCO5)ncc3C2)cc(OC)c1OC	i	12%	97*	7%	u
CCN1/C(=C/C=C/c2sc3ccccc3[n+]2CC)Sc2ccccc21	x	u	-40	18µM*	-66%[25.1 µM]
CCOc1ccc(CNC(=O)Cn2ccc3cc(S(=O)(=O)N4CCCCC4)ccc32)cc1	12%	-20%	77*	-2%	-22%
O=C(Nc1ccc(C(F)(F)F)cc1)C1CCC(CNS(=O)(=O)c2cccc3nsnc23)CC1 (stereo not given)	-4%	-41%	114*	0%	-19%
COc1ccccc1N1CCN(S(=O)(=O)c2ccc(-c3ccno3)cc2OC)CC1	i	-20%	-7	89µM*	-33%
Nc1c(C(=O)Nc2ccccc2F)sc2nc3c(cc12)CCCCCC3	i	8%	72*	7%	30%
COc1ccc(N(C)C(=O)Cn2cnc3sc(C)c(S(=O)(=O)N4CCN(c5ncccn5)CC4)c3c2=O)cc1	i	-13%	-28	5%	-2%
Cc1ccc2nc(-c3ccccn3)c(Nc3ccccc3C)n2c1	i	35µM*	-107	9%	-75%
CC(=O)N1CCCC1c1nc2ccccc2n1Cc1c(F)cccc1Cl (stereo not given)	3%	-11%	-7	89µM*	-12%
COc1ccccc1CCNC(=O)c1ccc(NC(=O)N2CC(C)Sc3ccccc32)cc1 (stereo not given)	1%	u	-19	-4%	-27%
COc1cc(C)ccc1OCCSc1nc2ccc(NC(=O)c3ccc(F)cc3)cc2s1	2%	-4%	-3	1%	-14%
COc1ccc2nc(NC(=O)c3cc(=O)c4ccccc4o3)sc2c1	5%	67%	-17	u	3.2µM*
C#C[C@]1(O)CC[C@H]2[C@@H]3CCc4cc(O)ccc4[C@H]3CC[C@@]21C	x	-6%	34	11µM*!	-21%
COc1ccc(-c2cc(C(=O)NCc3ccc(C)cc3)c3cc(C(C)C)ccc3n2)cc1	6%	-19%	-14	7%	-2%
COc1ccc(C2CC(=O)c3c([nH]c(C(=O)OC4CCCCCC4)c3C)C2)cc1OC (stereo not given)	2%	u	15	89µM*	-31%
COc1ccccc1CNC(=O)CCc1c(C)nc2cc(-c3ccccc3OC)nn2c1C	0%	u	-1	-6%	-37%
SMILES	SKOV3 invasion	HTT prom inh	GPR32 ag	NTMT1 inhibitor	HTT-AS promoter
Cc1cccc(-n2c(-c3ccco3)nc3c(cnn3-c3ccc(F)cc3)c2=O)c1	i	18µM*	21	-4%	-39%
O=C(Nc1nc2ccccc2n1CCc1ccccc1)c1ccccc1	x	x	x	-2%[57.5 µM]	x
Cn1cc(C(=O)N2CCN(c3cccc(C(F)(F)F)c3)CC2)c2c3ccccc3n(C)c2c1=O	i	u	118*	8%	-41%
CCOc1ccccc1CNC(=O)Cn1nc(N2CCN(c3ccccc3)CC2)ccc1=O	14%	3%	61*	-6%	-18%
C=C1C(=O)[C@@]23C(CC[C@@H]1[C@H]2O)[C@@]12CO[C@]3(O)[C@@H](O)[C@@H]1C(C)(C)CC[C@@H]2O (stereo not given in full)	19µM*	u	x	u	-93%
COc1ccc(Cn2c(CO)cnc2SCc2ccc(F)cc2)cc1	-2%	32µM*	u	89µM*	-32%
CCC(C)NC(=O)c1ccc2c(c1)sc1nc(-c3ccc(OC)cc3)cn12 (stereo not given)	-9%	5%	81*	8%	15%
Cc1ccc(CSC2=Nc3ccccc3C3=NC(CC(=O)NC4CCCCC4)C(=O)N23)c(C)c1 (stereo not given)	-4%	-2%	-9	3%	-1%
Cc1cc2nn(-c3ccc(F)cc3)nc2cc1NC(=O)c1ccc(OC(C)C)cc1	i	5%	-13	5%	-1%
O=C1C[C@]23C=CCN4CCC5c6cc7c(cc6N1[C@@]5(CC2)C43)OCO7 (stereo not given in full)	x	x	x	6%[29.8 µM]	x
COc1cccc(NC(=O)CC2C(=O)OCCN2Cc2ccccc2)c1 (stereo not given)	18%	-40%	5	u	-24%
CC(C)C[C@H](N)c1nnc(SCc2ccc(Cl)cc2Cl)o1	i	-29%	77*	-5%	-16%
COC(=O)c1ccc2c(c1)N(CC(=O)Nc1ccc(OC)c(Cl)c1)C(=O)c1ccccc1S2	20%	-34%	-5	4%	-12%
Cc1ccc(C)c(CN2C(=O)c3ccccc3S(=O)(=O)c3ccc(C(=O)N4CCCCCC4)cc32)c1	-1%	u	-16	24%	-37%
c1nc2nc(Nc3ccc(N4CCOCC4)cc3)nc(NC3CCCCC3)c2[nH]1	-4%	u	x	40µM*!	-26%
C[C@H](NC(=O)/C(C#N)=C/c1cccc(Br)n1)c1ccccc1	x	x	x	2%	x
CCCCOc1cccc(C(=O)Nc2cc3nn(-c4ccc(F)cc4)nc3cc2C)c1	4%	11%	-15	0%	u
CCOc1ccccc1Nc1nc2ccccc2nc1NS(=O)(=O)c1ccc(Cl)cc1	i	-11%	67*	-17%	-26%
CCOc1cc(CNC(=O)Cn2ncn3c(cc4cc(F)ccc43)c2=O)cc(OCC)c1OCC	1%	x	21	x	x
COCCNc1nc(NCc2ccccc2OC)c2cnn(C)c2n1	i	u	2	-8%	-23%
CN(Cc1ccco1)S(=O)(=O)c1nnc(NC(=O)c2cccc(Cl)c2)s1	i	-16%	u	2%	-8%
COc1ccc(NC(=O)c2c(C)oc3ccc(O)c(CN4CCCC(C)C4)c23)cc1Cl (stereo not given)	u	u	-22	-6%	-22%
